Measured values: PubChem BioAssay AID624040 (The Scripps Research Institute Molecular Screening Center, 2012)
Screen size: about 360,000 compounds; about 2,100 (0.58%) were called active. The full list was thinned out, with actives kept by preference. Values without a mark were called inactive.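 Rule for the calls: active = inhibition above a per-plate cutoff, the mean of that plate's test compounds plus 3 SD (cut at about 27% in these data); inactive = the rest.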

Target: Muscarinic acetylcholine receptor M5 (Homo sapiens) (UniProt P08912)
Assay: human M5 muscarinic receptor antagonists, primary screen, CHO cells, Fluo-8 calcium fluorescence (AID 624040);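 note: 0% = acetylcholine EC80 with DMSO and 100% = DMSO without agonist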
Details: CHO-hM5 cells, ACh EC80, at 3 µM, active compounds read high

Muscarinic acetylcholine receptor M5 (Homo sapiens), sequence (P08912 whole entry, looked up): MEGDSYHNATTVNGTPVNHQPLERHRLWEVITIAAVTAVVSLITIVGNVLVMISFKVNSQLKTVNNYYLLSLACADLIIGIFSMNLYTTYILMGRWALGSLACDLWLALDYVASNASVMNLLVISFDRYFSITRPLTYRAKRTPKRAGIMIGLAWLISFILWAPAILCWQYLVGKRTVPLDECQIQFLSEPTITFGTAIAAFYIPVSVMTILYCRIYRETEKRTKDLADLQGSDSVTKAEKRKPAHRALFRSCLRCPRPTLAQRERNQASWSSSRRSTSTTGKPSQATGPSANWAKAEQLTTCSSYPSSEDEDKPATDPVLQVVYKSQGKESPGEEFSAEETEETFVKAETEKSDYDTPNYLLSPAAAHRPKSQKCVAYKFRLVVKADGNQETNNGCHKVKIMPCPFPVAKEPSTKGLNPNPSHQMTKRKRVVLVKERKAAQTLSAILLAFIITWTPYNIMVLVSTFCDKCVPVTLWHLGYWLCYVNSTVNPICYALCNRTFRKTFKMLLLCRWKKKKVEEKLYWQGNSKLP

Row | SMILES | inhibition
1 | CCn1c(N)c(Br)c(=O)[nH]c1=O | -11.1%
2 | COc1ccc(-c2cc3nc(C)c(CCC(=O)NC(C)CCc4ccco4)c(C)n3n2)c(OC)c1 (configuration not stated) | -13.5%
3 | O=C(Cc1ccc(S(=O)(=O)N2CCOCC2)s1)NCCOc1ccccc1F | -4.35%
4 | COc1ccc(-c2cc(C(=O)N(C)Cc3ccc(OC)c(OC)c3OC)c3ccccc3n2)cc1OC | 29.8% (active)
5 | CSc1ncccc1C(=O)OCC(=O)N1CCOCC1 | -6.57%
6 | O=C(NCCN1CCN(C(=O)c2cccc([N+](=O)[O-])c2)CC1)C(=O)NCc1ccc(Cl)cc1 | 10.1%
7 | Cc1ccc(OCc2cc(C(=O)N(C)CCn3ccnc3C)no2)cc1C | -4.53%
8 | Cc1ccc(-c2c[n+](CC(=O)Nc3ccccc3)c3n2CCC3)cc1 | 2.52%
9 | C[C@@H](CN1CCC[C@H]1CN1C(N)=NC[C@@H]1Cc1ccccc1)N1C[C@@H](Cc2ccccc2)N(CCCC2CCCC2)C1=N | 28.9% (active)
10 | CSc1cccc(NC(=S)N(C(C)C)C(C)c2ccccn2)c1 (configuration not stated) | 4.26%
11 | CN(Cc1cn(Cc2ccc(C(F)(F)F)cc2)nn1)C1CN(Cc2cn(Cc3ccc(C(F)(F)F)cc3)nn2)S(=O)(=O)C1 (configuration not stated) | 28.6% (active)
12 | CN(C)CCOC(=O)C(c1ccccc1)C1(O)CCCC1 (configuration not stated) | 98.1% (active)
13 | CCc1ccccc1NC(=O)NCCN1CCCCC1 | -5.44%
14 | Cc1ccc(S(=O)(=O)N2CCC(N3CCCCCC3)CC2)cc1 | 6.92%
15 | CC(Sc1nnc(CNC(=O)c2ccccc2F)n1C)C(=O)Nc1nccs1 (configuration not stated) | 5.11%
16 | CCOc1ccc(Br)cc1CSC(=N)N | 30.2% (active)
17 | Cc1ccc(S(=O)(=O)NCCC(=O)NC2CCN(Cc3ccccc3)CC2)cc1 | 6.57%
18 | c1ccc2cc3[nH]c(CN4CCCCC4)nc3cc2c1 | 7.88%
19 | CCc1ccc(CNC(=O)C2CCN(c3nnc(C)c4c(C)n(-c5ccc(C)cc5)nc34)CC2)cc1 | 0.33%

Row | SMILES | inhibition
20 | CCN(CC)CCCC(C)n1c2nc(=O)[nH]c(=O)c-2nc2cc(Cl)ccc21 (configuration not stated) | 41.2% (active)
21 | CC(C)(C)C(=O)/C(C#N)=C/c1ccc(O)cc1 | 4.34%
22 | CCN(CC)C(=O)C1CCCN(Cc2cccc(Cl)c2)C1 (configuration not stated) | 2.81%
23 | Cc1ccc(S(=O)(=O)N2CCOCC2)cc1C(=O)OC1CCCCC1=O (configuration not stated) | 5.95%
24 | CC(CN1CCCCC1)c1ccccc1 (configuration not stated) | 2.28%
25 | CC(C)C[C@H](NC(=O)N1CCn2c1nc1ccccc12)C(=O)NC1CC1 | 0.78%
26 | CCN1CCC2(CC1)N=C(c1ccc(F)cc1)C(=S)N2C(=O)c1ccc(C)cc1 | 69.5% (active)
27 | N#CCCN(C(=S)Nc1ccc(Cl)c(Cl)c1)C1CCCCC1 | 24.6%
28 | COc1c(O)ccc2c1CN1CCc3cc4c(cc3C1C2)OCO4 (configuration not stated) | 4.81%
29 | COc1ccc(CCNc2cc(C)nc3c(-c4ccc(Cl)cc4)c(C)nn23)cc1OC | 0.85%
30 | Cc1ccc(NC(=O)c2ccc(Oc3ncccn3)cc2)cc1 | 9.93%
31 | CCOC(=O)C(CO)NC(=O)C1(NC(C)=O)CCCC1 (configuration not stated) | 5.55%
32 | O=S1(=O)CC/C(=N\Nc2ccc(F)cc2)c2ccsc21 | -3.05%
33 | CCCC[C@@H]1CN=C(N)N1CCc1cc(C(F)(F)F)cc(C(F)(F)F)c1 | 32.4% (active)
34 | Clc1ccc(C[n+]2cc(-c3ccc(Cl)cc3)n3c2CCC3)cc1 | 32.4% (active)
35 | CCSc1nsc(NC(=O)Nc2cccc(C(C)=O)c2)n1 | 22.5%
36 | CN(C)C1=NC[C@H](Cc2ccccc2)N1CCc1ccc(F)cc1 | 2.48%
37 | COc1ccccc1C(CNC(=O)c1ccc(C)c(S(=O)(=O)N2CCCCC2)c1)N(C)C (configuration not stated) | 98.7% (active)
38 | COc1ccc(S(=O)(=O)N2CCCC(C(=O)N3CCN(C)CC3)C2)cc1C (configuration not stated) | 10.1%

Row | SMILES | inhibition
39 | CCOc1ccc(C(C)=O)cc1CSc1nnc(-c2ccncc2)n1CCOC | 12%
40 | OC(C#CCN1CCOCC1)(c1ccccc1)C1CCCCC1 (configuration not stated) | 7.29%
41 | COc1ccc(S(=O)(=O)N(C)CC(=O)NCCCN2CCOCC2)cc1Cl | 8.37%
42 | CN/C(=C\[N+](=O)[O-])NCCSCc1csc(CN(C)C)n1 | 4.23%
43 | Cc1ccc(C23CC4CC(CC(C(=O)NCC(=O)O)(C4)C2)C3)cc1 | 6.84%
44 | COc1ccccc1NC(=S)N1CCC(NC(=O)C23CC4CC(CC(C4)C2)C3)CC1 | 6.64%
45 | Cc1ccc(C(=O)N2CCCc3ccccc32)c(Cl)c1 | 16.7%
46 | O=C(CC(O)(C(F)(F)F)C(F)(F)F)Nc1ccc(Cl)c(Cl)c1 | 17.8%
47 | C[C@@H]1CC[C@@]2(OC1)O[C@H]1C[C@H]3[C@@H]4CC=C5C[C@@H](O)[C@H](O)C[C@]5(C)C4CC[C@]3(C)[C@H]1[C@@H]2C (some centres not stated) | -3.19%
48 | Cc1cc2oc3ccc(NCCC4CCCN4C)cc3c(=O)c2cc1C (configuration not stated) | 9.19%
49 | CCC(C(=O)OCCN(CC)CC)c1ccccc1 (configuration not stated) | 67.6% (active)
50 | Cc1cc(-c2ccc(S(=O)(=O)N3CCc4ccccc4C3)s2)on1 | 5.38%
51 | Cc1ccc(CNC(=O)CCNS(=O)(=O)c2ccc(Br)s2)cc1 | -7.85%
52 | O=C(O)c1n[nH]nc1-c1ccccc1 | -3.66%
53 | CCC(C)(C)NC(=O)c1cc([N+](=O)[O-])ccc1N1CCCCC1 | 6.53%
54 | CCc1c(Nc2ccccc2Cl)nc(N)[nH]c1=O | 6.79%
55 | Cc1ccc(C(c2nnnn2CS(=O)(=O)c2ccc(C)cc2)N2CCC(C(N)=O)CC2)cc1 (configuration not stated) | -9.51%
56 | Cc1csc(NC(=O)CSc2ccc(-c3ccc(F)cc3)nn2)n1 | 6.55%
57 | CCOC(=O)c1nc(-c2ccc3c(c2)OCO3)[nH]c1C | 3.11%
